# Results reported in PubChem BioAssay AID1159580 (chemical genetic matrix, 2015).
# In all, about 5,500 compounds went through this assay and about 2,000 (36%) were called active. About 18% were inconclusive and are not listed. The list shows a part of the results. Values without a mark were called inactive. Rule as the data show it: active = normalized growth mostly below about 0.91 (no sharp cut-off); inconclusive = no clear call, values can overlap the other calls; inactive = mostly above about 0.92.
# Test: chemical genetic growth profiling, strain panel (AID 1159580);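 also: tested at 20 µM; growth read once vehicle control cultures reached saturation at 30 °C; 1 = growth at the plate median or of vehicle wells; lower values mean less growth of the strain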
# Conditions: S. cerevisiae deletion strains, growth OD
compound,measurement,setting,value
Cc1cccc(C(=O)NCN2CCN(c3ccccc3C#N)CC2)c1,normalized growth,"locus YAL040C, strain CLN3, active compounds read low",0.963
same,normalized growth,"locus YCL061C, strain MRC1 (second series), active compounds read low",0.978
same,normalized growth,"locus YDR150W, strain NUM1, active compounds read low",0.987
same,normalized growth,"locus YDR363W, strain ESC2, active compounds read low",0.975
same,normalized growth,"locus YER002W, strain NOP16, active compounds read low",0.974
same,normalized growth,"locus YGR229C, strain SMI1, active compounds read low",0.942
same,normalized growth,"locus YJR075W, strain HOC1, active compounds read low",0.978
same,normalized growth,"locus YMR307W, strain GAS1, active compounds read low",1.01
same,normalized growth,"locus YNL175C, strain NOP13, active compounds read low",0.979
same,normalized growth,"locus YNL197C, strain WHI3, active compounds read low",0.976
same,normalized growth,"locus YNL224C, strain SQS1, active compounds read low",0.993
same,normalized growth,"locus YOR083W, strain WHI5 (second series), active compounds read low",0.982
same,normalized growth,"locus YPL241C, strain CIN2, active compounds read low",0.982
FC(F)(F)c1cccc(NC(=S)Nc2csc(C(F)(F)F)c2-c2ccccc2)c1,normalized growth,"locus YAR019C, strain CDC15, active compounds read low",0.968
same,normalized growth,"locus YBL105C, strain PKC1, active compounds read low",0.998
same,normalized growth,"locus YBR135W, strain CKS1, active compounds read low",0.995
same,normalized growth,"locus YBR136W, strain MEC1, active compounds read low",0.97
same,normalized growth,"locus YBR160W, strain CDC28, active compounds read low",0.988
same,normalized growth,"locus YDL017W, strain CDC7, active compounds read low",0.998
same,normalized growth,"locus YDL028C, strain MPS1, active compounds read low",0.992
same,normalized growth,"locus YDL101C, strain DUN1, active compounds read low",0.983
same,normalized growth,"locus YDL108W, strain KIN28, active compounds read low",0.993
same,normalized growth,"locus YDL132W, strain cdc53, active compounds read low",0.98
same,normalized growth,"locus YDL214C, strain PRR2, active compounds read low",0.944
same,normalized growth,"locus YDR052C, strain DBF4, active compounds read low",0.987
same,normalized growth,"locus YDR054C, strain cdc34, active compounds read low",0.97
same,normalized growth,"locus YDR226W, strain ADK1, active compounds read low",0.988
same,normalized growth,"locus YDR477W, strain SNF1, active compounds read low",0.991
same,normalized growth,"locus YER123W, strain YCK3, active compounds read low",0.991
same,normalized growth,"locus YER133W, strain GLC7, active compounds read low",0.964
same,normalized growth,"locus YFL009W, strain cdc4, active compounds read low",0.977
same,normalized growth,"locus YFL029C, strain CAK1, active compounds read low",0.954
same,normalized growth,"locus YFR003C, strain YPI1, active compounds read low",0.997
same,normalized growth,"locus YFR019W, strain FAB1, active compounds read low",0.984
same,normalized growth,"locus YFR028C, strain CDC14, active compounds read low",0.976
same,normalized growth,"locus YGR040W, strain KSS1, active compounds read low",0.981
same,normalized growth,"locus YGR052W, strain FMP48, active compounds read low",1.03
same,normalized growth,"locus YGR092W, strain DBF2, active compounds read low",0.951
same,normalized growth,"locus YHR030C, strain SLT2, active compounds read low",0.848 (active)
same,normalized growth,"locus YHR079C, strain IRE1, active compounds read low",0.958
same,normalized growth,"locus YHR082C, strain KSP1, active compounds read low",1
same,normalized growth,"locus YHR205W, strain SCH9, active compounds read low",0.973
same,normalized growth,"locus YIL147C, strain SLN1, active compounds read low",0.984
same,normalized growth,"locus YJL095W, strain BCK1, active compounds read low",0.959
same,normalized growth,"locus YJL128C, strain PBS2, active compounds read low",0.973
same,normalized growth,"locus YJL157C, strain FAR1, active compounds read low",0.964
same,normalized growth,"locus YJR016C, strain ILV3, active compounds read low",0.984
same,normalized growth,"locus YJR066W, strain TOR1 (second series), active compounds read low",0.934
same,normalized growth,"locus YJR066W, strain TOR1, active compounds read low",0.983
same,normalized growth,"locus YKL048C, strain ELM1, active compounds read low",0.997
same,normalized growth,"locus YKL067W, strain YNK1, active compounds read low",0.963
same,normalized growth,"locus YKL101W, strain HSL1, active compounds read low",0.952
same,normalized growth,"locus YKL193C, strain SDS22, active compounds read low",0.985
same,normalized growth,"locus YKL203C, strain TOR2, active compounds read low",1.03
same,normalized growth,"locus YLR113W, strain HOG1, active compounds read low",0.892
same,normalized growth,"locus YLR133W, strain CKI1, active compounds read low",0.96
same,normalized growth,"locus YLR403W, strain SFP1, active compounds read low",0.989
same,normalized growth,"locus YML070W, strain DAK1, active compounds read low",0.965
same,normalized growth,"locus YMR001C, strain CDC5, active compounds read low",0.993
same,normalized growth,"locus YMR205C, strain PFK2 (second series), active compounds read low",0.96
same,normalized growth,"locus YMR277W, strain FCP1, active compounds read low",0.987
same,normalized growth,"locus YNL006W, strain LST8, active compounds read low",0.988
same,normalized growth,"locus YNL020C, strain ARK1, active compounds read low",0.964
same,normalized growth,"locus YNL161W, strain CBK1, active compounds read low",0.988
same,normalized growth,"locus YNL183C, strain NPR1, active compounds read low",0.976
same,normalized growth,"locus YNL207W, strain RIO2, active compounds read low",0.973
same,normalized growth,"locus YNL222W, strain SSU72, active compounds read low",0.991
same,normalized growth,"locus YNL307C, strain MCK1 (second series), active compounds read low",0.938
same,normalized growth,"locus YOL078W, strain AVO1, active compounds read low",0.986
same,normalized growth,"locus YOL136C, strain PFK27, active compounds read low",0.953
same,normalized growth,"locus YOR061W, strain CKA2, active compounds read low",0.945
same,normalized growth,"locus YOR119C, strain RIO1, active compounds read low",0.978
same,normalized growth,"locus YOR231W, strain MKK1, active compounds read low",0.957
same,normalized growth,"locus YOR329C, strain SCD5, active compounds read low",0.991
same,normalized growth,"locus YPL031C, strain PHO85, active compounds read low",0.976
same,normalized growth,"locus YPL153C, strain RAD53, active compounds read low",0.976
same,normalized growth,"locus YPL204W, strain HRR25, active compounds read low",0.955
same,normalized growth,"locus YPL209C, strain IPL1, active compounds read low",0.997
same,normalized growth,"locus YPL256C, strain CLN2, active compounds read low",0.934
same,normalized growth,"locus YPR025C, strain CCL1, active compounds read low",0.992
same,normalized growth,"locus YPR106W, strain ISR1, active compounds read low",0.984
same,normalized growth,"locus YPR111W, strain DBF20, active compounds read low",0.981
same,normalized growth,"strain NNK1, active compounds read low",0.991
same,normalized growth,"strain TSCII, active compounds read low",0.968
